Laboratory results as given in PubChem BioAssay.
Active and inactive are the calls of the source.

Assays:
[1] = test system: Human papillomavirus type 1a protein E7 (residues 44-93); assay: small molecules binding HPV E7 44-93 – biochemical, small-molecule microarray, residues 44-93, 635 nm fluorescence, primary screen (AID 1108); details: fluorescence 635 nm, higher = more signal;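 note: E7 fragment applied at 1 µg/mL in TBST for 1 h at 4 C; score combines spot fluorescence with its signal to noise ratio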
[2] = hepatitis C replication reporter changes, two-sided – Huh7 cells, luciferase reporter, HCV replication inhibitor project, primary screen (AID 1109); details: Huh7 HCV replicon luciferase reporter, 48 h; higher = more signal;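 note: huh7 hepatoma cells harbouring a luciferase neomycin HCV replicon reporter; luciferase luminescence as measure of HCV replicon replication; test concentration not given here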
[3] = biological target: Left-right determination factor 2 (Homo sapiens) (UniProt O00292); assay: small molecules binding LEFTY2 protein – biochemical, small-molecule microarray, 635 nm fluorescence scan, primary screen (AID 1110); details: higher = more signal
[4] = biological target: Calmodulin-1 (Homo sapiens) (UniProt P0DP23); assay: small molecules binding calmodulin-1 with EGTA – biochemical, small-molecule microarray, Cy5-labelled CALM1, profiling panel (AID 1111); details: Cy5-CALM1 binding fluorescence, higher = more signal;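 note: labelled calmodulin applied in Tris saline Tween buffer holding calcium plus EGTA and DTT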
[5] = biological target: Calmodulin-1 (Homo sapiens) (UniProt P0DP23); assay: small molecules binding Ca-loaded calmodulin-1 – biochemical, small-molecule microarray, Cy5-labelled CALM1, plus calcium, artefact control for SMM control-protein annotation, profiling panel (AID 1112); details: Cy5-CALM1 binding fluorescence, higher = more signal;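 note: score merges spot fluorescence with signal to noise from triplicate slides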
[6] = probe aWnt5a binding to arrayed compounds – biochemical, biotinylated probe, 635/667 nm fluorescence, primary screen (AID 1113); details: small-molecule microarray, higher = more signal;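 note: score merges 667 nm fluorescence intensity with signal-to-noise per printed feature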
[7] = probe aShh binding to arrayed compounds – biochemical, biotinylated probe, 635/667 nm fluorescence, primary screen (AID 1114); details: small-molecule microarray, higher = more signal;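 note: probe is biotin-labelled aShh protein from a stem cell growth factor screen; measures binding of labelled protein to compounds printed on the slide; score merges feature fluorescence at 667 nm with signal-to-noise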
[8] = probe aNog binding to arrayed compounds – biochemical, biotinylated probe, 635/667 nm fluorescence, primary screen (AID 1115); details: small-molecule microarray, higher = more signal;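 note: probe is biotinylated aNog protein used at 0.15 µg/mL for 1 h at 4 C; z-score combines 667 nm fluorescence of each spot with its signal to noise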
[9] = biological target: Torsin-1A-interacting protein 1 (Homo sapiens) (UniProt Q5JTV8); assay: compound microarray binding of lysate hLAP1 – cell lysate, small-molecule microarray, COS7 lysate, 635/667 nm fluorescence, primary screen (AID 1116); details: 635 nm fluorescence, higher = more signal
[10] = biological target: Alpha-bungarotoxin (Bungarus multicinctus) (UniProt P60615); assay: compounds binding labelled alpha-BTX control protein – biochemical, small-molecule microarray, Alexa647 label, 635/667 nm fluorescence, artefact control for SMM control protein annotation, profiling panel (AID 1117); details: alpha-BTX-A647 binding fluorescence, higher = more signal
[11] = biological target: Albumin (Bos taurus) (UniProt P02769); assay: compounds binding labelled BSA control protein – biochemical, small-molecule microarray, Alexa647 label, 635/667 nm fluorescence, artefact control for SMM control protein annotation, profiling panel (AID 1118); details: BSA-A647 binding, fluorescence 635 nm, higher = more signal;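 note: score merges 667 nm emission intensity and signal-to-noise per printed compound spot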
[12] = probe aXIP binding to arrayed compounds – biochemical, NeuroSMM set, 635/667 nm fluorescence, primary screen (AID 1119); details: small-molecule microarray, higher = more signal, called active from +8 up or from −8 down;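 note: probe is the protein aXip251-270 applied at 1 µg/mL to compound-printed slides; binding of probe to printed compounds measured as 667 nm fluorescence plus signal to noise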
[13] = probe aNOTCH3 binding on compound microarray – biochemical, small-molecule microarray, 635/667 nm fluorescence, primary screen (AID 1120); details: higher = more signal;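 note: probe is a biotin-tagged antibody raised against NOTCH3 rather than NOTCH3 protein; score merges spot fluorescence near 667 nm with spot signal to noise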
[14] = probe aNOTCH2 binding on compound microarray – biochemical, small-molecule microarray, 635/667 nm fluorescence, primary screen (AID 1121); details: higher = more signal;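 note: score merges feature fluorescence read at 667 nm with its signal to noise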
[15] = biological target: Carbonic anhydrase 2 (Homo sapiens) (UniProt P00918); assay: compounds binding carbonic anhydrase 2 – biochemical, small-molecule microarray, Alexa647-labelled CAII, profiling panel (AID 1122); details: CAII-A647 binding fluorescence, higher = more signal
[16] = COS7 lysate on small-molecule microarray, probe aHis, 635 nm (AID 1123); details: COS7 cell lysate, fluorescence, higher = more signal;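 note: z-score combines 667nm fluorescence intensity with signal-to-noise per printed compound spot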
[17] = probe aLAP1 signal on lysate-treated microarray – cell lysate, small-molecule microarray, COS7 lysate, primary screen (AID 1124); details: probe aLAP1, fluorescence, higher = more signal;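 note: lysate comes from COS7 cells expressing LAP1 and is applied at 0.3 µg/mL; score merges spot fluorescence near 667 nm with signal-to-noise over triplicate slides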
[18] = test system: Sam68 (KHDRBS1); assay: compounds binding KHDRBS1 protein – biochemical, small-molecule microarray, 635 nm fluorescence, primary screen (AID 1125); details: higher = more signal;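 note: score merges 667 nm channel intensity with signal to noise over triplicate slides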
[19] = test system: Chordin-like protein 2 (CHRDL2); assay: compounds binding chordin-like 2 – biochemical, small-molecule microarray, 635 nm fluorescence, primary screen (AID 1126); details: fluorescence 635 nm, higher = more signal;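 note: printed compound slides probed with Chrdl2 protein at 4 µg/mL for 1 h at 4 C; score merges 667 nm emission intensity with signal to noise over three replicate slides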
[20] = biological target: Concanavalin-A (Canavalia ensiformis) (UniProt P02866); assay: compounds binding concanavalin A lectin – biochemical, small-molecule microarray, Alexa647 label, 635 nm, artefact control for SMM control protein annotation, primary screen (AID 1127); details: ConA-A647 binding fluorescence, higher = more signal;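 note: z combines 667 nm emission intensity with signal-to-noise across three replicate slides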
Concanavalin-A (Canavalia ensiformis), sequence (P02866 whole entry, looked up): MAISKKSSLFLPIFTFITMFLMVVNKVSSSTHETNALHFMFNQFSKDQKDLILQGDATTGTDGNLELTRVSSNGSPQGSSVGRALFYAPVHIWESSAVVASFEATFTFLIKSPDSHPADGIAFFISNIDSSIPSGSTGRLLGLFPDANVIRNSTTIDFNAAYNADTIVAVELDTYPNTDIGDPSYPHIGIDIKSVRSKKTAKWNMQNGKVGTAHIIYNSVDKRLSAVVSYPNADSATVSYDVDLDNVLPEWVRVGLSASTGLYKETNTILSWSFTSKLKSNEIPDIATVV

Left-right determination factor 2 (Homo sapiens), sequence (O00292 whole entry, looked up): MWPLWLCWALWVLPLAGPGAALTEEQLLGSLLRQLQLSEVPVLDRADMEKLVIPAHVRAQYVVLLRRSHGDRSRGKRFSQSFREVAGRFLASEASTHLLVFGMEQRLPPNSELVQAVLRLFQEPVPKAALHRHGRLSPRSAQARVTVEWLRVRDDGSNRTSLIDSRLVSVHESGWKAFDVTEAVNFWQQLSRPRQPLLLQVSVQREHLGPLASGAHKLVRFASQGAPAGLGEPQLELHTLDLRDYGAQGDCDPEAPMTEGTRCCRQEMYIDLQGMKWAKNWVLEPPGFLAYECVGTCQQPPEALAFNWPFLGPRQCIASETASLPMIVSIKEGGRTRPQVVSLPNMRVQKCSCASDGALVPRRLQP
Albumin (Bos taurus), sequence (P02769 whole entry, looked up): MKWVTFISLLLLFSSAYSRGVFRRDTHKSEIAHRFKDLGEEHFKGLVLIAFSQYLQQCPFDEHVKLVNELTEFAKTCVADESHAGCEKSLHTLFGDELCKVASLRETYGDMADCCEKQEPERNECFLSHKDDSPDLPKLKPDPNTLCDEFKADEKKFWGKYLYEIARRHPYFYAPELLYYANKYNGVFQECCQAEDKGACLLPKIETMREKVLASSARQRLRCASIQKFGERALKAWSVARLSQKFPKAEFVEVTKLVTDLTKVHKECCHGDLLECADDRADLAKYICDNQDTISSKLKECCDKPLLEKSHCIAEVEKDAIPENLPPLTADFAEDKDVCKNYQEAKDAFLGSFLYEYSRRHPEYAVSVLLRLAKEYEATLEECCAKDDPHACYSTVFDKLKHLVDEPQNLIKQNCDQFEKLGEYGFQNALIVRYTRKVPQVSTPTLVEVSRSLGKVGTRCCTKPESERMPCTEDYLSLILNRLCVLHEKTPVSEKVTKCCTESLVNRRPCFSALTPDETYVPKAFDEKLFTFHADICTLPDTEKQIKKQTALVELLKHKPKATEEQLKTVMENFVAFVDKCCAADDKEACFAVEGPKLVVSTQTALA
Alpha-bungarotoxin (Bungarus multicinctus), sequence (P60615 whole entry, looked up): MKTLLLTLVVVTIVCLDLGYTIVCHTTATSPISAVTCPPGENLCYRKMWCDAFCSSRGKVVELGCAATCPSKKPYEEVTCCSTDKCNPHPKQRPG
Torsin-1A-interacting protein 1 (Homo sapiens), sequence (Q5JTV8 whole entry, looked up): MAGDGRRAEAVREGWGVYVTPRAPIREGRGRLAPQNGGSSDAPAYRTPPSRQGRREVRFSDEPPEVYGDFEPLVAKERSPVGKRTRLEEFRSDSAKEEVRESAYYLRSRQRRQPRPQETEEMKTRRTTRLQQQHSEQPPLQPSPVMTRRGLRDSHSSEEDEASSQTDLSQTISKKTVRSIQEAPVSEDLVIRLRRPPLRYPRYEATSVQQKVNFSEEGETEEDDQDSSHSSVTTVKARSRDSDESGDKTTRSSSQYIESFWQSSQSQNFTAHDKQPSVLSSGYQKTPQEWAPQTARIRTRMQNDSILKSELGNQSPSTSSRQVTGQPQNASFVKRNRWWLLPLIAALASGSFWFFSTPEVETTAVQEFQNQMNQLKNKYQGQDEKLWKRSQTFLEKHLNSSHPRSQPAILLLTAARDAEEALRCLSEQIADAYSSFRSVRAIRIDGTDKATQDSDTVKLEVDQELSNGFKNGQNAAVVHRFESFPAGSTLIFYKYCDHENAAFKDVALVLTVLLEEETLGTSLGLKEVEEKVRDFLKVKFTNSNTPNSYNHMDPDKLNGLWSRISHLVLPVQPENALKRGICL

SMILES	composite z-score [1]	z-score [2]	composite z-score [3]	composite z-score [4]	composite z-score [5]	composite z-score [6]	composite z-score [7]	composite z-score [8]	composite z-score [9]	composite z-score [10]	composite z-score [11]	composite Z-score [12]	composite z-score [13]	composite z-score [14]	composite z-score [15]	composite z-score [16]	composite z-score [17]	composite z-score [18]	composite z-score [19]	composite z-score [20]
COc1ccc(COC(=O)NN=C2C[C@@H](O)[C@@H](O)[C@@H]3[C@@H]4C(=O)N(c5cccc(Oc6ccccc6)c5)C(=O)[C@@H]4CC[C@H]23)cc1	-0.0321	-1.46	-0.35	0.0317	0.176	-0.215	-0.2	-0.336	0.215	0.971	0.64	-0.626 (inactive)	0.0793	-0.0665	-0.0831	0.852	-0.0241	-0.546	-0.636	0.433
COC(=O)[C@@H]1CC[C@H](C)[C@@H](c2ccc(C)cc2)N1C(=O)c1ccc(C=NOC[C@@H](O)[C@H]2O[C@@H]3OC(C)(C)O[C@@H]3[C@H]2O)cc1	1.15	-0.447	0.414	0.504	-0.12	-0.117	-0.0709	-0.168	0.555	0.776	0.333	-0.187 (inactive)	-0.0014	-0.128	0.368	0.424	0.228	1.02	0.402	0.736
CC(CCC(=O)OC[C@H]1O[C@H](C#Cc2ccccc2)C=C[C@@H]1Oc1ccc(C)cc1)=NO[C@H](C)c1cn([C@@H]2COC[C@H]2O)nn1	-0.231	-1.66	0.431	-0.411	-0.208	-0.0512	-0.138	0.354	-0.465	-0.493	-0.115	-0.166 (inactive)	-0.0697	-0.125	-0.129	-0.235	0.0502	-0.0882	0.308	-0.785
Cc1cc(C)c(-c2cc([C@H](C)ON=C[C@@H](C)[C@H](OCc3ccccc3)C(C)C)on2)c(C)c1	-1.42	-2.06	-0.0341	-0.27	-0.34	-0.0403	0.0815	-0.168	-0.601	0.108	-0.365	0.687 (inactive)	-0.061	-0.185	-0.206	-0.244	-0.637	-0.686	-0.11	-0.412
COc1ccc(COC(=O)NN=C2C[C@@H](O)[C@@H](O)[C@@H]3[C@@H]4C(=O)N(C[C@@H]5CCCO5)C(=O)[C@@H]4CC[C@H]23)cc1	-0.491	-0.186	-0.34	-0.325	0.237	0.0162	-0.138	-0.103	0.656	0.418	0.533	-0.713 (inactive)	0.0562	-0.0811	-0.283	0.121	-0.341	-0.624	0.144	-0.826
CON=C(C)CCN1CCc2nc(-c3ccccc3)c(-c3ccccc3)cc2C1	-0.539	-4.3	-0.117	0.709	0.0504	-0.219	-0.0011	0.107	0.0735	-0.107	0.633	0.837 (inactive)	-0.132	-0.0829	-0.153	-0.556	0.0881	-0.303	0.258	1.13
COc1cccc([C@H]2Oc3ccc(OC)cc3C(=NOCC[C@@H]3C=C[C@H](OC(C)=O)[C@@H](COC(C)=O)O3)[C@@H]2O)c1	0.687	-0.544	0.492	-0.547	-0.314	-0.0865	-0.0553	0.197	0.786	0.635	0.869	0.551 (inactive)	0.0293	-0.213	0.36	0.788	0.687	0.785	0.503	0.794
C[C@H]1CC[C@@H](C(=O)O)N[C@@H]1c1cccc(N2CCCC2=O)c1	0.4	1.09	0.263	-0.438	-0.55	-0.178	-0.2	-0.181	0.0221	0.197	-0.0315	-0.38 (inactive)	-0.173	-0.14	-0.192	-0.101	-0.127	0.0706	0.456	0.116
C#CCCCON=C1[C@H]2CCn3c(=O)n(Cc4cc5c(cc4Cl)OCO5)c(=O)n3[C@H]2[C@H](O)[C@@H]2O[C@H]12	0.493	0.113	0.711	-0.692	-1.22	-0.129	-0.273	-0.162	0.526	0.499	-0.252	-0.141 (inactive)	-0.0178	-0.106	-0.0303	-0.138	-0.122	0.431	0.424	0.656
CC(=O)OC[C@H]1O[C@H](CC=NO[C@@H](C)c2cn([C@H](CO)Cc3ccccc3)nn2)C=C[C@@H]1OC(C)=O	0.949	-1.02	0.656	-0.16	-0.174	-0.176	0.194	0.158	1.03	1.56	0.447	0.0225 (inactive)	0.0517	-0.0798	0.342	1.34	0.0198	0.987	0.394	0.506
